In the supplement of paper PMC11732987, “Enantioselective OTUD7B fragment discovery through chemoproteomics screening and high-throughput optimisation” (Communications Chemistry, 2025):

Legend:
Experiment in all cases: log2 ratio of Biotin-Ahx-Ub-VS probe labelling (fragment/DMSO); higher = less target engagement (more negative = stronger competition), active = hit call of the paper (q ≤ 0.05, log2 ratio ≤ -1)
Settings in all cases: compound concentration: 200 uM; treatment time: 3 h
USP34 = USP34 (UniProt Q70CQ2)
USP34, sequence (Q70CQ2 whole entry, the tested form may be a part): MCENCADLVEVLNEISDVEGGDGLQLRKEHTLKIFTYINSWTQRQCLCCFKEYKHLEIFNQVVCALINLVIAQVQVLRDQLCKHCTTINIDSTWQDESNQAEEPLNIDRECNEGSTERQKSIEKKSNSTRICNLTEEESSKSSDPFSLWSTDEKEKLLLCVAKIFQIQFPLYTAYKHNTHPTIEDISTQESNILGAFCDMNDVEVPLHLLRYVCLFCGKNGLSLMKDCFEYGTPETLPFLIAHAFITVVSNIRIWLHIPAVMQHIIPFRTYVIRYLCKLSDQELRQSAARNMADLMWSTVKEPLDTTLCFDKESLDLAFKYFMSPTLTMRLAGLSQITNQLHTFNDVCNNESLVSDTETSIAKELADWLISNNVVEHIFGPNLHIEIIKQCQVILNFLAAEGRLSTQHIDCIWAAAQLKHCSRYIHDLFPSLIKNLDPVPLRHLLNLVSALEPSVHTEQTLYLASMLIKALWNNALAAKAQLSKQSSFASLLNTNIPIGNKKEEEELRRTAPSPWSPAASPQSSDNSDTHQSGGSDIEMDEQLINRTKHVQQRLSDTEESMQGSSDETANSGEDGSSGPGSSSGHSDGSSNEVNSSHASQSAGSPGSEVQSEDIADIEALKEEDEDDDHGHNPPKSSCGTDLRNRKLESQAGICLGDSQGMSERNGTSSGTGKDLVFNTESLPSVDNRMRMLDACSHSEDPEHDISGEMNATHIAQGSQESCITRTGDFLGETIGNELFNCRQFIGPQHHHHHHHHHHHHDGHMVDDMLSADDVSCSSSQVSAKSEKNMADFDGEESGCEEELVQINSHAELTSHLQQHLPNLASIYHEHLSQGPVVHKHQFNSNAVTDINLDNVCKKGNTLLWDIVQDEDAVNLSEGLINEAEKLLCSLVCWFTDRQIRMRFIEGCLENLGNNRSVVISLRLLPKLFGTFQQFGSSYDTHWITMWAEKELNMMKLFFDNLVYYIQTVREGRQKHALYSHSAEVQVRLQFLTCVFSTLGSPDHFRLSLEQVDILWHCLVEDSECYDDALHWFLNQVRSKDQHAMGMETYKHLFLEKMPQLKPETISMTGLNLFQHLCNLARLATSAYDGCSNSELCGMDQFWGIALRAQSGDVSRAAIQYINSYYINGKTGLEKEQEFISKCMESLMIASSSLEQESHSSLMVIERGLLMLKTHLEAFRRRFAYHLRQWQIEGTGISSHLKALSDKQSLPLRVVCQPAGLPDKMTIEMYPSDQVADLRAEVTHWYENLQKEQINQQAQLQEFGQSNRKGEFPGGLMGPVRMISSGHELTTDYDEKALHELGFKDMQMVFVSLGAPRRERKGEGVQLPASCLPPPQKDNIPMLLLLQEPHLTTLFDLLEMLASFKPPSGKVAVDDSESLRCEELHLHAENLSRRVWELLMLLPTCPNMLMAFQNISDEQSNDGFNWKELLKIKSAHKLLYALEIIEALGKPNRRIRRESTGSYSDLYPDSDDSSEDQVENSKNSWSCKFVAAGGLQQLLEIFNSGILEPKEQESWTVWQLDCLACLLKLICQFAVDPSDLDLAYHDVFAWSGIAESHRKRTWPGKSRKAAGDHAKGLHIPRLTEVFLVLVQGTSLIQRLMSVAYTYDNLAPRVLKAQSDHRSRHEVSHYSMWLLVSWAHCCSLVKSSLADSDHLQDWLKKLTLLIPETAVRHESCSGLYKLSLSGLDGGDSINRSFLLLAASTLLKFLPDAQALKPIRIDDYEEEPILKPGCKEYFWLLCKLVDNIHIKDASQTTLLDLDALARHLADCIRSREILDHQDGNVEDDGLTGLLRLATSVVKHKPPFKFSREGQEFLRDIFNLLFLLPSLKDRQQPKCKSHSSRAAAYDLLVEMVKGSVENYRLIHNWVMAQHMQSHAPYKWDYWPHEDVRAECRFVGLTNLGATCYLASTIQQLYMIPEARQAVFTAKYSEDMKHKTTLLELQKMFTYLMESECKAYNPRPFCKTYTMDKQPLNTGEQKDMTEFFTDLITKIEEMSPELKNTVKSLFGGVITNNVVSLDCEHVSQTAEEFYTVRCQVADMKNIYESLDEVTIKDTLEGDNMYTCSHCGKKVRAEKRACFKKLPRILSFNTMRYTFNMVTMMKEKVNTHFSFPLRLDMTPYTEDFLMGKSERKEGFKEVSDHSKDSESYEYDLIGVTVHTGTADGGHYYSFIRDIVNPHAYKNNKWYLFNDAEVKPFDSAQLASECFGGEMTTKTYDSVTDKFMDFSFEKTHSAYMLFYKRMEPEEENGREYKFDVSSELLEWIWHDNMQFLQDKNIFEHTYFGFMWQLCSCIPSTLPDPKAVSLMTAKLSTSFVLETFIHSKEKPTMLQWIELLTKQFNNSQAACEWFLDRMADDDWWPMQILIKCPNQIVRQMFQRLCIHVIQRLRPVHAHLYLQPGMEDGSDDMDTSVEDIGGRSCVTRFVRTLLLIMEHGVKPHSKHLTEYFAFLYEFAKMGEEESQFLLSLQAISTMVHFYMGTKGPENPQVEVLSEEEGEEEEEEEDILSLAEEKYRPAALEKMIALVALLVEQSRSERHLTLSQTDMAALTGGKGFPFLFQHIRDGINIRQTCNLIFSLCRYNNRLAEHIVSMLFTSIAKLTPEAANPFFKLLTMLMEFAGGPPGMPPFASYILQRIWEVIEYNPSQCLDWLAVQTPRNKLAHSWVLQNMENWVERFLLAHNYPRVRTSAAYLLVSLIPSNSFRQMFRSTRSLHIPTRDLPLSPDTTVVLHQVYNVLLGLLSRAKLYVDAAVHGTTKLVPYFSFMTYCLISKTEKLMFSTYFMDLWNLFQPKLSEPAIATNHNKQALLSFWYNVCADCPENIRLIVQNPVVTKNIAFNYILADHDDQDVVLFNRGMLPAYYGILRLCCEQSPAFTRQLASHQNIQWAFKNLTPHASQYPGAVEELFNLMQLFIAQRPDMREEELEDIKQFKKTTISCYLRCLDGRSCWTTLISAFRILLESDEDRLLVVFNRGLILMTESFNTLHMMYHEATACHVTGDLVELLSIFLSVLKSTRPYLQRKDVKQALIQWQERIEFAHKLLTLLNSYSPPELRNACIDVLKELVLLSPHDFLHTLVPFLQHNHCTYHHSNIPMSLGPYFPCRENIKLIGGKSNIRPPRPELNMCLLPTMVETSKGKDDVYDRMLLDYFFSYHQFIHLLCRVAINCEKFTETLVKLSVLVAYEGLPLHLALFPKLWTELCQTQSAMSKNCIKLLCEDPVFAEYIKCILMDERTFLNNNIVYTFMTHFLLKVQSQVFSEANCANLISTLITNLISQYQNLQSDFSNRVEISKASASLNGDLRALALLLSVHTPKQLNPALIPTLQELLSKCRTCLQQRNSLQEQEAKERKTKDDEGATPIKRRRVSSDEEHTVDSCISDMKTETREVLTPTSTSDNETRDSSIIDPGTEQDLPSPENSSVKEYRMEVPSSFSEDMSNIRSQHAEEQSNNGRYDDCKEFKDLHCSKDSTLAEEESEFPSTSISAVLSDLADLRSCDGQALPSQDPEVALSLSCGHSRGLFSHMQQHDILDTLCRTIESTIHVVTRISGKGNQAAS
Outline: (§1)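 HEK293T lysate, 495 µg per sample in Tris/CHAPS/IGEPAL buffer with protease inhibitors, was treated in triplicate with fragment at 200 µM or vehicle for 3 h and then with Biotin-Ahx-Ub-VS at 0.5 µM final for 1 h. Labelled DUBs were NeutrAvidin-enriched, digested with LysC and trypsin, and run by diaPASEF LC-MS/MS. Spectronaut label-free quantities were global-median-normalised, and values are average log2 fragment/vehicle ratios by unpaired t-test on proteins with ≥2 unique peptides.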

USP36 = biological target: T1, USP36 (UniProt Q9P275)
T1 sequence (whole entry): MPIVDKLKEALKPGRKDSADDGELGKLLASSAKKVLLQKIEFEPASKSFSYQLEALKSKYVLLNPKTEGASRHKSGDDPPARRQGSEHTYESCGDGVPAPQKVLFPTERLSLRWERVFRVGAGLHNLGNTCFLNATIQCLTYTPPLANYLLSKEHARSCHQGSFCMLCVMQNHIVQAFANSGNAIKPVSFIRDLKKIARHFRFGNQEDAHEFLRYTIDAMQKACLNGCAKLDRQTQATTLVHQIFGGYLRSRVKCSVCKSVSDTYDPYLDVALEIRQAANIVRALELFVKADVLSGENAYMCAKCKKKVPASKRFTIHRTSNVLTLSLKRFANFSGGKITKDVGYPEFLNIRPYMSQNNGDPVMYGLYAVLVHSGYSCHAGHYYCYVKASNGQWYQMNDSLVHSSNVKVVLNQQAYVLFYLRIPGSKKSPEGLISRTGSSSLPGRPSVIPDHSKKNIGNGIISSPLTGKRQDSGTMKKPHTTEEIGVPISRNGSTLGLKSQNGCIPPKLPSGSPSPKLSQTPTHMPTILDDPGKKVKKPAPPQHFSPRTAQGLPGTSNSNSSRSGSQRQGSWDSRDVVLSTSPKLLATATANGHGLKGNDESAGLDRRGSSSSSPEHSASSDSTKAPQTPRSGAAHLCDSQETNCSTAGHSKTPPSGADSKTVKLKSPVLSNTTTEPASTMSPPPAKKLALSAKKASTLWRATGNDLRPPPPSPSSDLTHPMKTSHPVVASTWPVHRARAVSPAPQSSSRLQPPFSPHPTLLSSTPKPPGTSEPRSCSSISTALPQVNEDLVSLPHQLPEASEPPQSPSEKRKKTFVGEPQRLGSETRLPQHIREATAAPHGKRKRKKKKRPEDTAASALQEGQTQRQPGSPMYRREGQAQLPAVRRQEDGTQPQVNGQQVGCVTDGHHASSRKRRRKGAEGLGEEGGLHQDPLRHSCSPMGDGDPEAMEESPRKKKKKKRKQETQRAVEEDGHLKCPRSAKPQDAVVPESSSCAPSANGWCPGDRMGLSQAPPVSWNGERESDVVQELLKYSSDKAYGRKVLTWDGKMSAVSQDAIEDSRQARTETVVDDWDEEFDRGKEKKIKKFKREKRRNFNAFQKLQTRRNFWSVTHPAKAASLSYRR
Outline: as §1

USP38 = biological target: T2, USP38 (UniProt Q8NB14)
T2 sequence (whole entry): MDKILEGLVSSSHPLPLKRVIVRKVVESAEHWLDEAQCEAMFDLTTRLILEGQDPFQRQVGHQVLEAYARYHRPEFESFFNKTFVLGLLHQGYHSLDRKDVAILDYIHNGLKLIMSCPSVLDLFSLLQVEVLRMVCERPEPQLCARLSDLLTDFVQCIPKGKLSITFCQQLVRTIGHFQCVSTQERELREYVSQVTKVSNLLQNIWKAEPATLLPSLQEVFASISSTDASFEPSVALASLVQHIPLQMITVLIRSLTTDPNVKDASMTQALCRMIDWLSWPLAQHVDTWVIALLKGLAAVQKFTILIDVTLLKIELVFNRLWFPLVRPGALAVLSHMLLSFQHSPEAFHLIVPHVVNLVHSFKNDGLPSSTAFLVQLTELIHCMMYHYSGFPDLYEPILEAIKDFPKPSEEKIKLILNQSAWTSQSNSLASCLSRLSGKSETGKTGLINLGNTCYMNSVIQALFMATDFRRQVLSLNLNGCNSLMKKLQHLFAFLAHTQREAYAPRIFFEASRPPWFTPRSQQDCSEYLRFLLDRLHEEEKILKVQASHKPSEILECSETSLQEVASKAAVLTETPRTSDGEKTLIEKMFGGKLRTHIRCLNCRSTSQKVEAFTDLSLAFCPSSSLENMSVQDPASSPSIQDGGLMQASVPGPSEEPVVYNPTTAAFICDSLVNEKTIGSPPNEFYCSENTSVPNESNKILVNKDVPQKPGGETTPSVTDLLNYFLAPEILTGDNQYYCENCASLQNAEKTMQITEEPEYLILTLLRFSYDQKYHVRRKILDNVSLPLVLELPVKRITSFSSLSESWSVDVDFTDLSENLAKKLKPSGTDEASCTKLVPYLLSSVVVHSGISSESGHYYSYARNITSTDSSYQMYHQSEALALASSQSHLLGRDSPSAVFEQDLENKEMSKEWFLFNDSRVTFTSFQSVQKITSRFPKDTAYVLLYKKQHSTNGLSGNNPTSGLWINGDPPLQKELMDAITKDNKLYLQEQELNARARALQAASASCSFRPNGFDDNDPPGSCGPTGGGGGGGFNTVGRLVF
Outline: as §1

USP39 = biological target: T3, USP39 (UniProt Q53GS9)
T3 sequence (whole entry): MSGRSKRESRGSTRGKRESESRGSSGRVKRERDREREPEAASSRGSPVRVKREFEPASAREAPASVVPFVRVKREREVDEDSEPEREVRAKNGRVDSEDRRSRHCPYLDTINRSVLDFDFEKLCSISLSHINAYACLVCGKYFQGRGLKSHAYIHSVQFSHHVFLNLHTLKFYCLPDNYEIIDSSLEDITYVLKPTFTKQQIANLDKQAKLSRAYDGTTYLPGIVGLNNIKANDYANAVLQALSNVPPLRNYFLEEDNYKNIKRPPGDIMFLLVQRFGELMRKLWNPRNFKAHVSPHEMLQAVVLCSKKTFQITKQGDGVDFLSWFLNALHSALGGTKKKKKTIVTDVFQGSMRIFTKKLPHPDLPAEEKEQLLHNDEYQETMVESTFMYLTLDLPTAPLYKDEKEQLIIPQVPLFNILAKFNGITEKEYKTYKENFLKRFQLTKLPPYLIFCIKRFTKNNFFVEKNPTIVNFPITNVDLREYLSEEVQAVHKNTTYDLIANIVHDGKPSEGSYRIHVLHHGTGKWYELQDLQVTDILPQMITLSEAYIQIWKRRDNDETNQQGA
Outline: as §1

USP4 = biological target: T4, USP4 (UniProt Q13107)
T4 sequence (whole entry): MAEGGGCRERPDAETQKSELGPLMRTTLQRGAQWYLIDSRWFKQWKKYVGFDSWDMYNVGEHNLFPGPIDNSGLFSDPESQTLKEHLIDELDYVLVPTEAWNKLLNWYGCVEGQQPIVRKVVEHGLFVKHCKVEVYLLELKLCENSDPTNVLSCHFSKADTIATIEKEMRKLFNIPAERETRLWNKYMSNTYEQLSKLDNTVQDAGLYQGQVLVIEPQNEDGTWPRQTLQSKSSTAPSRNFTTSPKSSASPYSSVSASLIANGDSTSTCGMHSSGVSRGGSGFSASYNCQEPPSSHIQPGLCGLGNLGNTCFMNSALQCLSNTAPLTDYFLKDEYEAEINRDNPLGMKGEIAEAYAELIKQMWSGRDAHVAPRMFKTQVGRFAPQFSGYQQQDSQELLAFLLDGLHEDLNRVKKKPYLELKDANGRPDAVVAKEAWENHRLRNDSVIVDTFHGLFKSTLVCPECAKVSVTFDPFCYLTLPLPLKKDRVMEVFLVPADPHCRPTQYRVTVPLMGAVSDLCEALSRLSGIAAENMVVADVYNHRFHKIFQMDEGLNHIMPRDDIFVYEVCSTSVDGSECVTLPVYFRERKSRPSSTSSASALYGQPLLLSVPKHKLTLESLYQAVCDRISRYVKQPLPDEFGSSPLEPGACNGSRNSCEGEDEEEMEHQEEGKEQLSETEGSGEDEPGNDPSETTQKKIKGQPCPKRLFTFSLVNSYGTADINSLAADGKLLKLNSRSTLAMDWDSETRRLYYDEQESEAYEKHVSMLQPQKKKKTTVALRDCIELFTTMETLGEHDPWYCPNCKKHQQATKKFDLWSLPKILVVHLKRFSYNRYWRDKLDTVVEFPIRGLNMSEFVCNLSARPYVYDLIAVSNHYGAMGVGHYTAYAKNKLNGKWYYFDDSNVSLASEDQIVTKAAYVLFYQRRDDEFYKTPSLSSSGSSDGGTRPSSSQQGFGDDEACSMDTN
Outline: as §1

Measured: log2 ratio of Biotin-Ahx-Ub-VS probe labelling

Cc1ccc(N(CCC#N)C(=O)CCl)cc1C
inactive: USP34 -0.0882 | USP36 -0.062 | USP38 -0.15 | USP39 0.18 | USP4 0.0498
